From PubChem BioAssay AID651640 (Broad Institute, 2012)
Out of some 350,000 compounds screened, about 6,000 (1.7%) were called active. Roughly 5% stayed inconclusive and do not appear here. No stated cut-off is given here; in the data, active means CPE inhibition above about 20% (passing the limit was not always enough); inconclusive means no clear call, values can overlap the other calls; tested in BHK-21 cells. The sample as a whole holds a higher share of actives than the screen did.

Assay: protection of cells from dengue 2 killing – plate reader, single concentration, primary screen (AID 651640);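 further: 0% = median of neutral control wells and 100% = median of positive control wells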
Settings: DENV2-infected cells, cytopathic effect rescue, at 9.99 µM, hits give high values

SMILES | CPE inhibition
O=C(C[C@@H]1CC[C@@H]2[C@H](COC[C@H](O)CN2S(=O)(=O)c2ccc(Cl)cc2)O1)N[C@@H]1CCN(Cc2ccccc2)C1 | 3.99% (inactive)
CCNC(=O)C[C@H]1CC[C@@H]2[C@H](COC[C@H](O)CN2C(=O)Nc2c(C)noc2C)O1 | -1.85% (inactive)
C[C@H]1CN([C@@H](C)CO)C(=O)c2cccc(NC(=O)c3ccncc3)c2O[C@@H]1CN(C)C | -3.46% (inactive)
CCc1nc2c(OCCc3cccc(OC)c3)cccn2c1N(C)C(=O)c1ccc(C)cc1 | 35.1% (active)
Cc1ccc(S(=O)(=O)NCC[C@H]2CC[C@@H](NS(=O)(=O)c3ccccc3Cl)[C@H](CO)O2)cc1 | -7.15% (inactive)
CC(C)NC(=O)N(C)C[C@H]1OCCCC[C@H](C)Oc2ccc(NS(=O)(=O)c3cccs3)cc2C(=O)N([C@H](C)CO)C[C@@H]1C | -5.44% (inactive)
CO[C@@H]1CN(C)C(=O)c2cc(NS(C)(=O)=O)ccc2OC[C@@H](C)N(C(=O)C2CCC2)C[C@@H]1C | 23.4% (active)
C[C@@H]1CN([C@@H](C)CO)C(=O)c2cc(NC(=O)Cc3ccccc3)ccc2O[C@H]1CN(C)CC1CC1 | 31.5% (active)
CN(C)CC(=O)N1CCCCN2[C@@H](CO)[C@H](c3ccc(-c4cccnc4)cc3)[C@@H]2C1 | 33.3% (active)
C=CC[C@]1(C(=O)NCC(O)CO)N=C(c2ccc(OCCCO)cc2)O[C@H]1c1ccccc1 (some centres not stated) | 1.79% (inactive)
CCCCCCSc1ccc(-c2nc3ccc(Cl)cn3c2NCc2ccccc2)cc1 | 3.27% (inactive)
O=C(C[C@H]1C[C@H]2c3cc(NC(=O)Nc4ccc(F)cc4)ccc3O[C@H]2[C@H](CO)O1)NCC1CC1 | -5.03% (inactive)
C[C@H](CO)N1C[C@H](C)[C@@H](CN(C)C(=O)C2CC2)Oc2ncc(-c3cccc(C#N)c3)cc2C1=O | -9.11% (inactive)
O=C(Nc1nnc(-c2ccccc2)o1)c1cc(-c2cccs2)nc2ccccc12 | -13.1% (inactive)
C[C@@H]1CCCCO[C@@H](CN(C)S(=O)(=O)c2cn(C)cn2)[C@H](C)CN([C@H](C)CO)C(=O)c2cc(NC(=O)NC3CCCCC3)ccc2O1 | 5.41% (inactive)
CCCNC(=O)Nc1ccc2c(c1)C(=O)N(C)[C@H]1CC[C@H](CC(=O)NCC3CCCCC3)O[C@@H]1CO2 | 7.7% (inactive)
C[C@@H]1CN([C@@H](C)CO)C(=O)Cc2cc(NC(=O)Nc3ccc(F)cc3)ccc2O[C@@H]1CN(C)S(=O)(=O)c1ccccc1 | 76.2% (active)
Cc1noc(C)c1NC(=O)Nc1ccc2c(c1)C(=O)N([C@@H](C)CO)C[C@H](C)[C@H](CN(C)Cc1ccc(C(=O)O)cc1)OCCCC[C@@H](C)O2 | -4.14% (inactive)
CC(=O)N1CC2(C1)[C@@H](c1ccccc1)[C@@H](CO)N2C(=O)c1cnccn1 | -5.39% (inactive)
C[C@H]1CN([C@@H](C)CO)C(=O)Cc2cc(NC(=O)C3CCCCC3)ccc2O[C@H]1CN(C)C(=O)Nc1ccc(C(F)(F)F)cc1 | -1.37% (inactive)
N#C[C@@H]1[C@H](c2ccccc2-c2ccc(F)cc2)[C@@H](CO)N1c1ncc(-c2ccccc2)s1 | 0.494% (inactive)
CO[C@@H]1CN(C)C(=O)c2cc(NC(=O)c3cc(C)on3)ccc2OC[C@@H](C)N(C(C)=O)C[C@@H]1C | 5.53% (inactive)
COc1ccc(C#Cc2cnc3c(c2)C(=O)N([C@H](C)CO)C[C@H](C)[C@@H](CN(C)C)O3)cc1 | 19.9% (inactive)

SMILES | CPE inhibition
COc1ccc2c3c([nH]c2c1)[C@H](CO)N(C(=O)CN1CCOCC1)CC31CN(C(C)=O)C1 | 4.54% (inactive)
CC(=O)Nc1ccc2c(c1)C(=O)N(C)[C@@H]1CC[C@@H](CC(=O)NCC3CCCCC3)O[C@@H]1CO2 | -1.94% (inactive)
COC(=O)C1=C(C)N(Cc2cccc(C(F)(F)F)c2)C(=NCc2cccc(C(F)(F)F)c2)NC1c1ccccc1C(F)(F)F (configuration not stated) | 19.7% (inactive)
CCOC(=O)[C@H]1[C@H]2COc3ccc(C)cc3[C@@H]2N2C(=O)CN(Cc3ccc(F)cc3)C(=O)[C@@]12C | -7.57% (inactive)
CC(C)[C@@H](C)/C=C/[C@@H](C)[C@H]1CC[C@@H]2[C@]1(C)CCC1[C@]23C=C[C@]2(C[C@@H](O)CC[C@]12C)N(c1ccc([N+](=O)[O-])cn1)O3 (some centres not stated) | -2.89% (inactive)
COc1cc2c(cc1OC)CN(CC(=O)Nc1ccc(F)cc1)CC2 | -5.5% (inactive)
Cc1ccc(S(=O)(=O)N2C[C@@H](C)[C@]3(C2)[C@H](O)[C@H](OC(=O)NCc2ccccc2)C[C@H]2C(=O)N(c4ccccc4)C(=O)[C@H]23)cc1 | 31.2% (active)
CCCN(C)C[C@H]1Oc2ncc(-c3ccccc3OC)cc2C(=O)N([C@H](C)CO)C[C@H]1C | 1.17% (inactive)
CC(C)NC(=O)Nc1ccc2c(c1)C(=O)N([C@H](C)CO)C[C@@H](C)[C@@H](CN(C)S(=O)(=O)c1cccs1)OCCCC[C@@H](C)O2 | -0.241% (inactive)
Cc1cc(C)n2c(NCc3ccccc3)c(CC(C)C)nc2n1 | -7.45% (inactive)
O=C(Nc1cccc(Cl)c1)N1C[C@@H]2[C@H](c3ccccc31)[C@H](CO)N2Cc1ccncc1 | -4.1% (inactive)
O=C(c1cccnc1)N(c1cc2sc(=O)oc2c2ccccc12)S(=O)(=O)c1ccccc1 | -6.54% (inactive)
COCCNC(=O)CSc1nc(N)c(NC(=O)c2ccco2)c(=O)[nH]1 | 96.9% (active)
COC(=O)N1Cc2ccnnc2CC1c1ccccc1Br (configuration not stated) | -2.73% (inactive)
CCC(=O)Nc1ccc2c(c1)C(=O)N(C)C[C@H](OC)[C@H](C)CN(CCC(F)(F)F)[C@H](C)CO2 | -10.4% (inactive)
COCC#Cc1cnc2c(c1)C(=O)N([C@H](C)CO)C[C@H](C)[C@H](CN(C)C(=O)C1CCOCC1)O2 | 8% (inactive)
CN1OC[C@@H]2CN(C(=O)C(C)(C)C)[C@H](c3ccc(-n4ccnc4)cc3)C[C@@H]21 | -4.59% (inactive)
C[C@H]1CN([C@@H](C)CO)C(=O)c2ccccc2-c2ccccc2CO[C@H]1CN(C)S(=O)(=O)c1cccc(C#N)c1 | 99.5% (active)
CS(=O)(=O)N1[C@H](C#N)[C@H](c2ccccc2-c2ccc(F)cc2)[C@@H]1CO | 29.1% (active)
O=C(C[C@H]1C=C[C@@H](NC(=O)Nc2cc(F)ccc2F)[C@H](CO)O1)NCCCN1CCOCC1 | -8.14% (inactive)
C[C@H](CO)N1C[C@H](C)[C@@H](CN(C)CC2CC2)Oc2ccc(NC(=O)Nc3ccccc3)cc2CC1=O | 7.45% (inactive)
C[C@@H]1CN([C@@H](C)CO)C(=O)c2cc(N(C)C)ccc2O[C@H]1CN(C)Cc1ccc(C(F)(F)F)cc1 | 2.48% (inactive)
CO[C@@H]1CN(C)C(=O)c2cc(NC(=O)C3CC3)ccc2OC[C@H](C)N(C(=O)c2ccccc2F)C[C@H]1C | -0.841% (inactive)

SMILES | CPE inhibition
CCC(=O)N1[C@@H](CO)[C@@H](c2ccccc2)C12CN(C(=O)c1cnccn1)C2 | 21.9% (active)
N#Cc1ccc(-c2ccc(C3[C@H]4CNC[C@@H]3N4S(=O)(=O)c3ccccc3F)cc2)cc1 (some centres not stated) | 6.8% (inactive)
C[C@@H]1CN([C@H](C)CO)C(=O)Cc2cc(NC(=O)C3CCCCC3)ccc2O[C@@H]1CN(C)Cc1ccc(C(F)(F)F)cc1 | 31.3% (active)
CC(C)NC(=O)N1[C@@H]2c3ccc(-c4ccc(F)cc4)c(=O)n3C[C@@H]2[C@@H](CO)[C@@H]1C(=O)N1CCOCC1 | 69.3% (active)
CNC[C@H]1Oc2cc(C#CC(C)(C)O)ccc2S(=O)(=O)N([C@@H](C)CO)C[C@@H]1C | 29.3% (active)
COc1ccc(-c2ccc3c(c2)[C@H]2[C@H](CCN2S(=O)(=O)c2ccccc2F)[C@H](CO)N3)cc1 | -28.4% (inactive)
O=C(N/N=C/c1ccccn1)c1ccc(S(=O)(=O)N2CCCCCC2)cc1 | 0.844% (inactive)
COC(=O)c1c(-c2ccc(OC)cc2)c2c(c3c4cc(OC)ccc4n(S(=O)(=O)c4ccc(F)cc4)c13)C(=O)N(C)C2 | 44.7% (active)
COc1cccc(S(=O)(=O)N(C)C[C@@H]2Oc3cc(C4=CCCCC4)ccc3S(=O)(=O)N([C@H](C)CO)C[C@H]2C)c1 | 2.02% (inactive)
COc1ccccc1NC(=O)N[C@H]1CC[C@@H](CC(=O)NCc2ccc(Cl)c(Cl)c2)O[C@H]1CO | -2.11% (inactive)
CO[C@H]1CN(C)C(=O)c2ccc(NC(=O)c3cccc(F)c3)cc2OC[C@@H](C)N(C(C)=O)C[C@@H]1C | -2.36% (inactive)
CN1c2ccc(Br)cc2[C@H]2[C@H](CCN2S(=O)(=O)c2ccc(F)cc2)[C@@H]1CO | 0.0605% (inactive)
C[C@H](CO)N1C[C@H](C)[C@@H](CN(C)Cc2ccc(C(F)(F)F)cc2)OCCCC[C@H](C)Oc2ccc(NC(=O)C3CCCCC3)cc2C1=O | -1.83% (inactive)
C[C@H]1CN([C@@H](C)CO)C(=O)c2cccc(NC(=O)Nc3ccccc3)c2O[C@H]1CN(C)C(=O)Nc1cccc2ccccc12 | 3.97% (inactive)
O=C(O)/C=C/c1ccc(OCCCF)cc1 | -4.88% (inactive)
CN(C)CC(=O)N[C@H]1CC[C@H](CCNC(=O)C2CCCCC2)O[C@H]1CO | -1.04% (inactive)
CN(C)C(=O)c1ccc(-c2ccc(C3[C@H]4CNC[C@@H]3N4C(=O)Nc3cc(F)ccc3F)cc2)cc1 (some centres not stated) | 1.83% (inactive)
CCC(=O)Nc1ccc2c(c1)OC[C@@H](C)N(Cc1cncnc1)C[C@H](C)[C@@H](OC)CN(C)C2=O | 0.095% (inactive)
C[C@@H]1CN([C@H](C)CO)C(=O)c2cc(NC(=O)Nc3ccc4c(c3)OCO4)ccc2O[C@H]1CN(C)C(=O)Nc1ccccc1 | 6.05% (inactive)
Cc1ccc(-c2ccc([C@H]3[C@H](CO)N4CCCCN(Cc5cncnc5)C[C@@H]34)cc2)cc1 | -2.12% (inactive)
Cc1noc(C)c1S(=O)(=O)Nc1ccc2c(c1)C(=O)N([C@@H](C)CO)C[C@H](C)[C@H](CN(C)CC1CCCCC1)OCCCC[C@H](C)O2 | -11.5% (inactive)
